Hits are enriched below; roughly 12% of the tested compounds scored in any of these assays.
BAZ2B block: inhibitors of human BAZ2B bromodomain. Q9UIF8. AlphaScreen BAZ2B-H3K14Ac peptide displacement. Potency, µM (series often up to 114 µM), for the others: at the highest dose activity change, negative = inhibition, hits mostly inhibitors. hit rate 4.4% among 360,000. AID 504333; note: % is set by controls: 0 for no effect and ±100 for the full control effect; nearly all actives have a fitted effect of over 60% in size
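AlphaScreen displacement: compounds (up to 110uM) incubated 30 min at room temperature with a preformed 50 nM BAZ2B/50 nM biotinylated H3K14Ac peptide complex in PBS pH 7.4 with Tween-20. Donor and acceptor beads at 10 ug/mL final added, 20 min light-protected before reading.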
L3MBTL1 block: L3MBTL1 (human) inhibition; Q9Y468; AlphaScreen L3MBTL1–H3K9me1 peptide binding; Potency, µM (titrated, usually from 57.1 µM), for inactives: at the highest dose activity, negative = inhibition, usual class: inhibitors; hit rate 0.66% among 230,000; note: % is set by controls: 0 for no effect and ±100 for the full control effect; nearly all actives have a fitted effect of over 60% in size
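L3MBTL1 (50 nM) pre-complexed 30 min with biotinylated H3(1-15)K9me1 peptide (75 nM), then compounds added for 30 min at room temperature; AlphaScreen streptavidin donor/nickel chelate acceptor beads (10 ug/mL final) read after 30 min dark incubation.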
Sfp PPTase inh: blocks B. subtilis Sfp PPTase activity | Q9F4F7 | Biochemical Sfp PPTase activity, qHTS | Potency, µM, inactives show largest response in the series, negative = inhibition, hits mostly inhibitors | hit rate 3.5% among 310,000 | AID 1490;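 note: the enzyme is Sfp with the accession as filed and its product quenches rhodamine fluorescence; 0% = enzyme reaction without inhibitor and -100% = no enzyme wells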
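Step 1, compound plus 15 nM Sfp-PPTase, 15 min, room temperature. Step 2, add rhodamine-CoA (5 uM) and BHQ-2-YbbR (12.5 uM). Step 3, read 525/598 nm fluorescence at 0 and 30 min.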
HP1b chromo inh: HP1-beta chromodomain-methylated histone interaction inhibition; P83916; AlphaScreen HP1-beta / biotin-H3K9me3 peptide binding; Potency, µM (titrated, usually from 114 µM), without a hit: at the top dose activity change, negative = inhibition, hits mostly inhibitors; hit rate 0.56% among 390,000; AID 540317; note: nearly all actives have a fitted effect of over 70% in size
Target sequence (P83916 whole entry, looked up): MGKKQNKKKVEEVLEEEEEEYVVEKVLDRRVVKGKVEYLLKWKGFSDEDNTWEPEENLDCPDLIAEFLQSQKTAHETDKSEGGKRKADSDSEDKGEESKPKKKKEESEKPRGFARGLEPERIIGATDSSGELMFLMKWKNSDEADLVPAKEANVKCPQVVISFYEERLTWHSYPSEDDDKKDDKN
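AlphaScreen: HP1-beta (50 nM) preformed 30 min with biotin-H3(1-18)K9me3 peptide (50 nM) in PBS pH 7.4, 0.01% Tween-20. Compound added for 30 min at RT, then streptavidin donor/nickel chelate acceptor beads (10 ug/mL) for 30 min.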
G9a inh: blocks human histone lysine methyltransferase G9a; Potency, µM (titrated, usually from 102 µM), inactives show top-dose activity, negative = inhibition, hits mostly inhibitors; G9a H3K9 monomethylation, AlphaScreen, 2 h; hit rate 8.8% among 350,000; Q96KQ7; AID 504332; note: % is set by controls: 0 for no effect and ±100 for the full control effect; nearly all actives have a fitted effect of over 75% in size
Target sequence (Q96KQ7 913-1193 limits assumed): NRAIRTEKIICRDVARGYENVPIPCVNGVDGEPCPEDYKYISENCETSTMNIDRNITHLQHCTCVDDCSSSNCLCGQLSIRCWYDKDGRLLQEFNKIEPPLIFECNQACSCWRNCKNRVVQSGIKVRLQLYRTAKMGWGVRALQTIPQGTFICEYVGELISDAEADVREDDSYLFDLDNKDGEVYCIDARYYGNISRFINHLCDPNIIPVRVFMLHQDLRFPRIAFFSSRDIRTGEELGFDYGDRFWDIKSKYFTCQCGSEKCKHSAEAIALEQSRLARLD
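G9a (20 nM) preincubated 15 min RT with compounds, then 500 nM biotinylated H3K9 peptide and 20 uM SAM added; 2 h RT reaction. Monomethyl-H3K9 product detected by AlphaScreen with anti-H3K9me1 antibody, streptavidin donor and anti-rabbit IgG acceptor beads.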
JMJD2A Tudor inh: JMJD2A Tudor domain (human) inhibition | O75164 | AlphaScreen JMJD2A-Tudor / H3K4me3 peptide binding | Potency, µM (series often up to 114 µM), without a hit: top-dose activity change, negative = inhibition, most hits filed as inhibitors | hit rate 4.4% among 390,000 | AID 504339; note: % is set by controls: 0 for no effect and ±100 for the full control effect; nearly all actives have a fitted effect of over 50% in size
Active calls of the source: *; ? = inconclusive; · = no result shown; [ ] = another dose, or the depositor's remark. Calls come from the whole dose curve; as a rule, active = well fitted curve in the direction sought with a large enough effect; inconclusive = small, poorly fitted or top-dose-only effect, or another doubt; inactive = no such curve, though single readings can be large; an effect the other way counts as inactive or inconclusive. Potency is the fitted concentration of half-maximal effect.

SMILES	BAZ2B block	L3MBTL1 block	Sfp PPTase inh	HP1b chromo inh	G9a inh	JMJD2A Tudor inh
O=C(Nc1nc2ccc(S(=O)(=O)N3CCCC3)cc2s1)c1ccccn1	?	·	-67%	11%	13µM*	?
COc1ccc(-c2nc(N3CCN(C)CC3)sc2-c2ccc(OC)cc2)cc1	28µM*	·	?	50µM*	14µM*	22µM*
CC(=O)c1ccc(NC(=O)CSC2=NS(=O)(=O)c3cc(Cl)ccc3N2)cc1	-8%	-3%	·	8%	?	-11%
Cc1cccn2cc(CSc3ccccc3N)nc12	3%	·	?	36%	?	-14%
O=C(c1cccc(F)c1)N1CCN(Cc2ccco2)CC1	50µM*	1%	-7%	-14%	32µM*	7.9µM*
COC(=O)c1ccc(NC2CC(=O)N(c3ccccc3C)C2=O)cc1 (stereo not given)	-16%	·	-17%	46%	?	-15%
COc1ccc(CN2CCN(Cc3ccc4cc(F)ccc4n3)CC2CCO)c(C)c1C (stereo not given)	-33%	-2%	3%	51%	50µM*	-27%
COc1ccc2nc(N3C(=O)C(O)=C(C(=O)c4ccco4)C3c3ccc(C)o3)sc2c1 (stereo not given)	45µM*	-13%	·	-23%	25µM*	?
COc1ccc(S(=O)(=O)N(C(=O)c2ccncc2)c2ccc3oc(C)c(C(C)=O)c3c2)cc1	-4%	·	·	23%	?	-18%
CNc1cc([N+](=O)[O-])ccc1N/C=C/C(=O)c1ccc2c(c1)OCO2	-7%	-7%	?	23%	40%[59 µM]	-12%
COc1ccc(N/N=C(C)/C(=N/O)C(=O)Nc2ccccc2)cc1	-38%	-3%	4%	?	22µM*	?
CC(C)OC(=O)c1ccc(NCc2cc(O)ccc2O)cc1	·	·	·	40µM*	·	4µM*
COc1ccc(CCNC(=S)N2CCC(C(N)=O)CC2)cc1	-1%	·	56µM*	?	-128%[59 µM]	-2%
O=C(CSc1nnc(CNC(=O)c2ccccc2)o1)NCC1CCCO1 (stereo not given)	-11%	·	9%	24%	9%	-5%
Cc1ccc(NC(=O)CCC(=O)OCC(=O)c2ccc(Oc3ccc([N+](=O)[O-])cc3)cc2)cc1C	0%	2%	17%	12%	-1%[59 µM]	-23%
COc1ccc(-c2cc(C(=O)NC(Cc3cc4ccccc4[nH]3)C(=O)O)c(C)o2)cc1OC (stereo not given)	-30%	·	22µM*	?	32µM*	-35%
Cc1nn(C)c2c1c(C(F)(F)F)cc(=O)n2CC(=O)NC(C)(C)C	-4%	·	·	1%	-2%[59 µM]	3%
Cn1cc(-c2cc3n(n2)CCC(=O)N3CCCC(=O)NCc2ccccc2Cl)c2ccccc21	-3%	·	·	25%[57 µM]	7%[59 µM]	-24%
COc1ccc(CNC(=O)c2cnc(N(C)C)nc2)cc1	6%	·	·	37%	31%[59 µM]	2%
Cc1ccc(NC(=O)C(=O)NCCCN2CCOCC2)c(C)c1	-3%	·	-5%	39%	22%	-6%
CCOc1ccc(NC(=S)N(CCc2ccncc2)C(C)C)cc1	11%	·	50µM*	39%	?	-12%
Cc1ccc(CN2C(=O)C3CCCN3c3ncccc32)cc1 (stereo not given)	?	·	-3%	34%	-20%	-25%
C#CC(C)OC(=O)Nc1cnccc1C(F)(F)F (stereo not given)	3%	3%	17%	32%	-1%	-9%
Cn1c2cc(S(C)=O)sc2c2cnn(Cc3cccc(O)c3)c(=O)c21 (stereo not given)	·	·	·	·	·	4%
COc1ccc2[nH]c(O)c(N=NC(=O)Cc3cccs3)c2c1	35µM*	·	-22%	-24%	-120%[59 µM]	28µM*
SMILES	BAZ2B block	L3MBTL1 block	Sfp PPTase inh	HP1b chromo inh	G9a inh	JMJD2A Tudor inh
COCCn1c(SCC(=O)c2ccc(F)cc2)nnc1C(C)C	-11%	·	56µM*	5%	?	45µM*
CCCS(=O)(=O)N1CCN(Cc2ccncc2)CC1	35µM*	·	-18%	?	?	20µM*
COc1ccc(CNCCNC(=O)c2cccs2)cc1OC	·	5%	-8%	?	11µM*	20µM*
N#C/C(C(N)=O)=C1/SC=C(c2ccccc2)N1c1ccccc1	-10%	-8%	13%	15%	?	-6%
O=C1NC(c2ccc(Br)cc2)Nc2sc3c(c21)CCC3 (stereo not given)	-26%	-15%	40µM*	-7%	?	?
O=C(COc1ccc([N+](=O)[O-])cc1)NCC(c1cccs1)N1CCOCC1 (stereo not given)	3%	5%	·	-6%	8%[12.7 µM]	-13%
COc1ccccc1OCCSc1nc2ccc([N+](=O)[O-])cc2s1	?	-13%	9%	?	13µM*	?
O=C1C2=CC[C@@H]3C(=O)N(c4ccc(F)cc4F)C(=O)[C@H]3[C@H]2[C@H](O)[C@H]2O[C@H]12	·	·	-10%	·	·	·
Cc1ccc(NC(=O)CSc2nc3c(oc4ccccc43)c(=O)n2Cc2ccco2)cc1F	0%	·	·	0%	2%[59 µM]	-16%
N/C(=N\OC(=O)CC1CCCCC1)c1ccc(Cl)cc1	34%	·	11%	61%	64%	31%
Oc1ccc(O)c2c1C1c3ccccc3C2c2ccccc21	40µM*	-12%	50µM*	·	3.5µM*	·
